Shown are actives, neighbours in structure and some others; about 3.4% of the full set was active somewhere.
14-3-3 Bad PPI: disrupts binding of bovine 14-3-3 zeta to phospho-Bad peptide; TR-FRET 14-3-3zeta/Dy647-pBad peptide displacement, 1 h; P63103; inhibition, % at 21.7 µM; AID 781; hit rate 0.71% among 220,000;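 active means inhibition above about 70%, limit read from the data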
Target sequence (P63103 whole entry, looked up): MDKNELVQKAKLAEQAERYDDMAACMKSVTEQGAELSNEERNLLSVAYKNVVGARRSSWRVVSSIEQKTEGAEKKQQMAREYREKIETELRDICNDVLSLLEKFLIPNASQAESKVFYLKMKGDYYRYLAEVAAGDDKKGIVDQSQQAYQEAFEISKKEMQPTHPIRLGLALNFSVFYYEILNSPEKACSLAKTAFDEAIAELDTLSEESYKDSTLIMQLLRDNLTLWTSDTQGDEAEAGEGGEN
Calpain2 inh: inhibitors of pig calpain II. purified calpain II, fluorogenic peptide substrate, 30 min. inhibition, % at 16 µM. hit rate 0.37% among 220,000;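 active means inhibition above about 50%, limit read from the data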
Mcl1 Bid PPI: disrupts binding of human Mcl-1 to Bid peptide. inhibition, % at 21.7 µM. hit rate 0.97% among 220,000. TR-FRET Mcl-1/Bid-Dy647 peptide binding, 1536-well;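 active means compounds that cut the binding signal by more than half at the single screening dose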;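 further: His-tagged Mcl-1 with europium anti-His antibody binding Bid BH3 peptide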
Target sequence (Q07820 whole entry, looked up): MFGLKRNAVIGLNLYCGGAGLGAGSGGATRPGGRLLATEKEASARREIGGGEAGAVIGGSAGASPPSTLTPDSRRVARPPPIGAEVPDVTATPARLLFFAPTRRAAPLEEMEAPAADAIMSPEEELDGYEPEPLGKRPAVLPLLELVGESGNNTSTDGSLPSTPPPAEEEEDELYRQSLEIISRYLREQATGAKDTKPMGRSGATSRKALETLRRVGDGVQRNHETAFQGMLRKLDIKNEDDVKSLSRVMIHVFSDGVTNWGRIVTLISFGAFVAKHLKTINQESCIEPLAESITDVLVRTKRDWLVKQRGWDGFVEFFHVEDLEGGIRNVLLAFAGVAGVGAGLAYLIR
Bim-Mcl-1: human Bim-Mcl-1 interaction inhibition. Q07820. Bead-based flow cytometry, Bim peptide-Mcl-1 binding. inhibition, % at 10 µM. hit rate 0.1% among 190,000. AID 1009; in the data active means inhibition above about 40%
NCF1 inh: p47phox (human) inhibition | hit rate 0.53% among 220,000 | P14598 | AID 1274 | inhibition, % at 24.7 µM | p47phox/p22phox peptide binding, fluorescence polarization, 2 h;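 active means inhibition above about 30%, limit read from the data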
Mcl1-Noxa inh: disrupts binding of human Mcl-1 to Noxa peptide; inhibition, % at 21.7 µM; AID 1022; Q07820; TR-FRET Mcl-1/Noxa peptide binding, 2 h; hit rate 1.5% among 220,000;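 active means compounds that cut the protein-peptide binding signal by more than 50% relative to plate controls in a single-dose test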;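 further: His-tagged Mcl-1 with rhodamine Noxa BH3 peptide and terbium anti-His antibody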
Each line names hits and unclear results; the compound was inactive in the other large screens; [ ] = dose if it differs, or a comment.

c1ccc(CNc2c3c(nc4ncnn24)CCC3)cc1	none (no result: Bim-Mcl-1)
c1ccc2oc(-c3csc(NCC4CCCO4)n3)cc2c1 (stereo unspecified)	none
COc1ccccc1Nc1nc(-c2sc(NC(=O)c3ccc([N+](=O)[O-])cc3)nc2C)cs1	Mcl1-Noxa inh 86.1
CCn1c(SCC(=O)N/N=C/c2ccccc2OCC(=O)O)nnc1-c1ccc(C)cc1	none (no result: Bim-Mcl-1)
COc1cccc(-n2c(C)cc(/C=C3/C(=N)N4C(=NC3=O)SN=C4S(C)(=O)=O)c2C)c1	none
O=C(CN1C(=O)NC(c2ccccc2)(c2ccccc2)C1=O)Nc1ccc2[nH]c(=O)[nH]c2c1	Mcl1-Noxa inh 64.5 (no result: Bim-Mcl-1)
CN(C)c1ccc(/C=N/NC(=O)c2cc(-c3ccc4c(c3)OCO4)n[nH]2)cc1	Mcl1-Noxa inh 59.8 (no result: Bim-Mcl-1)
CCCCc1[nH]nc2c1C1(C(=O)N(CC)c3ccccc31)C(C#N)=C(N)O2 (stereo unspecified)	Mcl1-Noxa inh 106
CCCc1[nH]nc2c1C1(C(=O)N(C(C)C)c3ccccc31)C(C#N)=C(N)O2 (stereo unspecified)	none
CC(C)(C)NC(=O)COc1ccc(CNn2nnnc2N)cc1	NCF1 inh 56
COc1ccc(/C=C2\SC(=S)N(CC3CCCO3)C2=O)cc1 (stereo unspecified)	none (no result: Bim-Mcl-1)
CCCc1ccc(Oc2cn[nH]c2-c2ccc(O)c(C)c2O)cc1	Calpain2 inh 53
Cc1cc(SCc2cc(=O)[nH]c3ccccc23)nc2ccccc12	none
COc1ccc(CNC(=O)CN(C2CCCCC2)S(C)(=O)=O)cc1	none
COc1ccc(Oc2nnc(-c3ccc(C)cc3)c3ccccc23)cc1	14-3-3 Bad PPI 89
Oc1[nH]c2ccccc2c1N=Nc1ncnc2c1oc1ccccc12	Mcl1-Noxa inh 65.2 (no result: Bim-Mcl-1)
Cc1cc(-c2ccccc2)nc(N(C)NC(=O)c2c(F)cccc2F)c1S(C)(=O)=O	NCF1 inh 115.3
CCn1c(C)nc2cc(C(=O)N/N=C/c3cccc(OC)c3O)ccc21	Mcl1-Noxa inh 65
COc1cc(C(c2nnnn2C(C)(C)C)N2CCN(c3nc4ccccc4s3)CC2)ccc1O (stereo unspecified)	Mcl1-Noxa inh 73
Cc1ccc(-c2nnc(-c3ccccc3)o2)cc1	none
Cc1cccn2cc(COc3cccc([N+](=O)[O-])c3)nc12	none
O=C(NNC(=O)c1cccc(O)c1)Nc1ccc([N+](=O)[O-])cc1	none
COc1ccc(CCNC(=O)Cn2nc(C(=O)O)c3ccccc3c2=O)cc1OC	none
Cc1cccc(NS(=O)(=O)c2cc(NC(=O)CC(=O)c3ccc([N+](=O)[O-])cc3)ccc2C)c1	NCF1 inh 35.3
Cc1cccc2nc(COc3ccc(Cl)c4cccnc34)cn12	none
O=C1C2C3C=CC(C3=C(c3ccccc3)c3ccccc3)C2C(=O)N1Cc1ccccc1 (stereo unspecified)	Mcl1-Noxa inh 64.4
Cc1ccc(S(=O)(=O)N2CCC(C(=O)NNC(=O)c3ccc(F)cc3)CC2)cc1	none
O=C(Cn1nnc2ccccc21)Nc1ccc(Cl)cn1	none
CC(=O)Nc1ccc(-c2csc(N/N=C\c3ccncc3)n2)cc1	Mcl1-Noxa inh 51.4 (no result: Bim-Mcl-1)
O=C(CCCN1C(=O)/C(=C\c2cccs2)SC1=S)NNC(=O)c1ccncc1	none
CCCCOP(=O)(OCCCC)C1(NS(=O)(=O)c2ccccc2)C=CC(=O)c2ccccc21 (stereo unspecified)	none
COC(=O)C(CC(C)C)NC(=O)C(Cc1ccccc1)NC(=O)C1CCCN1C(=O)OC(C)(C)C (stereo unspecified)	none
O=C1NC(=S)N/C1=C/c1ccc(-c2c(Br)cc([N+](=O)[O-])cc2Br)o1	14-3-3 Bad PPI 95[fluorescence artefact?], Mcl1 Bid PPI 98, Mcl1-Noxa inh 86
COC(=O)Cc1nc(Nc2ccccc2)sc1C	none (no result: Bim-Mcl-1)
Cc1nn(Cc2ccc(F)cc2)c(C)c1NC(=O)CCCn1nc([N+](=O)[O-])cc1C	none
C=CCCCCCCCCC(=O)NNC1CC(=O)N(c2ccccc2)C1=O (stereo unspecified)	none (no result: Bim-Mcl-1)
COc1ccccc1C(=O)NNC(=O)CCCN1C(=O)/C(=C/c2cccs2)SC1=S	Mcl1-Noxa inh 52.1
O=C(c1cnccn1)N(Cc1cccs1)C1(C(=O)NC2CCCCC2)CCCCC1	Bim-Mcl-1 54.0
COC(=O)c1ccc2c(c1)NC(=O)C1CCCN21 (stereo unspecified)	Mcl1-Noxa inh 64.3
CCCC(c1nnnn1Cc1ccc(F)cc1)N1CCN(C2CCCCC2)CC1 (stereo unspecified)	14-3-3 Bad PPI 75
Cc1ccc(C(=O)NC(=S)Nc2ccc(NC(=O)c3cccs3)cc2)cc1[N+](=O)[O-]	Mcl1 Bid PPI 51.6
Oc1cccc2ccc[n+](CC(O)Cn3c4ccccc4c4ccccc43)c12 (stereo unspecified)	NCF1 inh 38
CCC(=O)Nc1ccccc1C(=O)OCC(=O)c1cccc2ccccc12	14-3-3 Bad PPI 85[fluorescence artefact?]
Cn1c(N)c(C(=O)COC(=O)C2CCCCC2)c(=O)n(C)c1=O	Calpain2 inh 89.3
CCOC(=O)C1(Cc2cccc(OC)c2)CCN(Cc2ccc(C)s2)CC1	none
O=C(CN1CCCc2ccccc21)N1CCc2ccccc21	none (no result: Bim-Mcl-1)
COc1ccccc1-c1nc(C#N)c(N2CCN(c3ccccc3)CC2)o1	none
N#Cc1c(Nc2cccc(F)c2)sc2c(O)cc(=O)[nH]c12	Mcl1-Noxa inh 54
CCOc1ccc(CC(=O)Nc2ccc(NC(=O)c3ccco3)cc2)cc1OCC	none
COC(=O)c1ccc(NC(=S)NC2CC3CCC2C3)cc1 (stereo unspecified)	none
Cn1[nH]c(CSc2ccc(Cl)cc2)cc1=O	none
O=C(NNc1c(Cl)cccc1Cl)c1cccs1	14-3-3 Bad PPI 91.3 (no result: Bim-Mcl-1)
COC(=O)c1ccccc1NC(=O)COC(=O)c1ccc(C)c(NC(=O)c2ccco2)c1	14-3-3 Bad PPI 89[fluorescence artefact?]
CC(C)CC1(C)NC(=O)N(CC(=O)Nc2ccc3c(c2)CCC3)C1=O (stereo unspecified)	none
CC(C)Cn1c(N)c(C(=O)COC(=O)c2ccc3c(c2)OCCO3)c(=O)n(C)c1=O	none (no result: Mcl1-Noxa inh)
O=C(CCCN1C(=O)/C(=C\c2cccc(Br)c2)SC1=S)Nc1cccnc1	Mcl1 Bid PPI 59.4
Cc1ccc(Oc2nnc(-c3cccs3)c3ccccc23)cc1	none
Cc1oc(-c2ccc(Cl)cc2)cc1-c1nn2c(-c3ccoc3C)nnc2s1	Mcl1 Bid PPI 54.9, Mcl1-Noxa inh 88.5
Cc1cccc(C)c1N1C(=O)[C@@H]2C(c3ccccc3Cl)=NO[C@@H]2C1=O	none (no result: Bim-Mcl-1)
C=CCSC1=N/C(=C\c2cc(OCC)c(OC(C)=O)c([N+](=O)[O-])c2)C(=O)S1	none
CCN(CC)c1ccc(/C=N/Nc2cccc(C)c2)c(O)c1	Mcl1 Bid PPI 79
CCCn1c(C)cc(C(=O)COC(=O)c2ccc[nH]c2=O)c1C	none
Cc1ccc(S(=O)(=O)Nc2ccccc2C(=O)NCc2cccnc2)cc1	Mcl1-Noxa inh 66
NS(=O)(=O)c1ccc(N/C=C\C(=O)c2ccc3ccccc3c2)cc1	Mcl1 Bid PPI 54.4
CC(=O)Nc1ccc(S(=O)(=O)NCC(C)NS(=O)(=O)c2ccc(NC(C)=O)cc2)cc1 (stereo unspecified)	none
CCc1nnc(NC(=O)CSc2nc(-c3ccc(F)cc3)cc(-c3ccccc3)c2C#N)s1	Mcl1 Bid PPI 60
O=C(Cc1ccc([N+](=O)[O-])cc1)NCc1ccccn1	Mcl1-Noxa inh 69.0
